The record followed here is article PMC11006913.

Among the targets are ALX4 (Homo sapiens, UniProt Q9H161 200-286); HOXA2 (Homo sapiens, UniProt O43364 129-215, R185T); HOXB4 (Homo sapiens, UniProt P17483 148-234, V174I).
Test in all cases: PBM; 200 nM protein, PBS
Holding throughout (details): dsDNA, one strand shown

In experiment [1] the target is T1, VENTX (Homo sapiens, UniProt O95231 78-163, R121Q).
T1 sequence: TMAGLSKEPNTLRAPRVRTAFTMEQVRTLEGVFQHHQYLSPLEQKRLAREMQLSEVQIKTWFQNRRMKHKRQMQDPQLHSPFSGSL

The target of experiment [2] is T2, PAX4 (Homo sapiens, UniProt O43316 9-242, R200K).
T2 sequence: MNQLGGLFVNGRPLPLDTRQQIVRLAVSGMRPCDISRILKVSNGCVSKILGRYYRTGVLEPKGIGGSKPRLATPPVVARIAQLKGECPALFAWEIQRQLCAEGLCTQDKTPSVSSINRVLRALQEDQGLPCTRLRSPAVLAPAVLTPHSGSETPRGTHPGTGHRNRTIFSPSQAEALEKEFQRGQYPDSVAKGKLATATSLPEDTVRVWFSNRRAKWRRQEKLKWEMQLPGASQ

Experiment [3] has as its target PRRX1 (Homo sapiens, UniProt P54821 80-166, F113S).
The target of experiment [4] is T3, VENTX (Homo sapiens, UniProt O95231 78-163, Y115F).
T3 sequence: T1 sequence with Y38F, Q44R

The target of experiment [5] is T4, PAX4 (Homo sapiens, UniProt O43316 9-242, R200Q).
T4 sequence: T2 sequence with K192Q

Experiment [6] concerns the target T5, PAX4 (Homo sapiens, UniProt O43316 9-242, F177V).
T5 sequence: T2 sequence with F169V, K192R

Experiment [7] deals with MSX2 (Homo sapiens, UniProt P35548 130-214).
Experiment [8] concerns the target T6, PAX4 (Homo sapiens, UniProt O43316 9-242, F177Y).
T6 sequence: T2 sequence with F169Y, K192R

Experiment [9] deals with MSX2 (Homo sapiens, UniProt P35548 130-214, F161Y).
For experiment [10], the target named is VAX1 (Homo sapiens, UniProt Q5SQQ9 86-172, T142I).
Experiment [11] has as its target HOXA4 (Homo sapiens, UniProt Q00056 201-287, W262F).
Experiment [12] concerns the target PRRX1 (Homo sapiens, UniProt P54821 80-166).
The target in experiment [13] is VAX1 (Homo sapiens, UniProt Q5SQQ9 86-172, K157R).
The target in experiment [14] is HOXA4 (Homo sapiens, UniProt Q00056 201-287, R217L).

Substitutions are numbered along the chain they refer to.

Chain of PRRX1 (Homo sapiens, UniProt P54821 80-166) (P54821 80-166): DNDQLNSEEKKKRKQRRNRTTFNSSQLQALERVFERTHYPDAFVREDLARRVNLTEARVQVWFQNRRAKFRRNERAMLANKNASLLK
Chain of MSX2 (Homo sapiens, UniProt P35548 130-214) (P35548 130-214): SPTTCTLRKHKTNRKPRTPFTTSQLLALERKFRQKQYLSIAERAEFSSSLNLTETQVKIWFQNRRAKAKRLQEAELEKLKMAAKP
Chain of VAX1 (Homo sapiens, UniProt Q5SQQ9 86-172, T142I) (Q5SQQ9 86-172 T142I): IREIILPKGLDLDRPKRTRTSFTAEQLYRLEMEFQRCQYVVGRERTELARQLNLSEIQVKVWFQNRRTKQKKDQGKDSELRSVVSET
Chain of VAX1 (Homo sapiens, UniProt Q5SQQ9 86-172, K157R) (Q5SQQ9 86-172 K157R): as the sequence (Q5SQQ9 86-172 T142I) above, with I57T, K72R counted along it
Chain of ALX4 (Q9H161 200-286): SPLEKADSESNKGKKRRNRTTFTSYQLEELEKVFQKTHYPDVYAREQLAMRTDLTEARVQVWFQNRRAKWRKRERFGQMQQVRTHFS
Chain of HOXA2 (O43364 129-215 R185T): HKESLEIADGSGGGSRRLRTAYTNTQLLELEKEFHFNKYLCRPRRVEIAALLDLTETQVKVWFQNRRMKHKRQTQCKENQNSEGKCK
Chain of PRRX1 (Homo sapiens, UniProt P54821 80-166, F113S) (P54821 80-166 F113S): as the sequence (P54821 80-166) above, with F34S counted along it
Chain of HOXA4 (Homo sapiens, UniProt Q00056 201-287, W262F) (Q00056 201-287 W262F): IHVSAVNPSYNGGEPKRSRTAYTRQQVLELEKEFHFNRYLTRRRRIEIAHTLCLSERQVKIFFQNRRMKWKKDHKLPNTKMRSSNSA
Chain of MSX2 (Homo sapiens, UniProt P35548 130-214, F161Y) (P35548 130-214 F161Y): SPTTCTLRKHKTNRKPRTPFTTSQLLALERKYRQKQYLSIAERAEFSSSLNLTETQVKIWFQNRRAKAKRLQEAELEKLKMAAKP
Chain of HOXB4 (P17483 148-234 V174I): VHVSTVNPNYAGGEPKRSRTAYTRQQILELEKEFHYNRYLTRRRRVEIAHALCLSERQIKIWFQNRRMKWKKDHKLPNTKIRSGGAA
Chain of HOXA4 (Homo sapiens, UniProt Q00056 201-287, R217L) (Q00056 201-287 R217L): as the sequence (Q00056 201-287 W262F) above, with R17L, F62W counted along it

With AATTAGTG, the binding signal with VENTX [1] was 11.9 upbm affinity estimate (log intensity, higher = more binding, comparable within an allelic series); with ALX4, 13.9 upbm affinity estimate (log intensity, higher = more binding, comparable within an allelic series); in the experiment with PAX4 [2] it was 11.8 upbm affinity estimate (log intensity, higher = more binding, comparable within an allelic series); with PRRX1 [3], 11.2 upbm affinity estimate (log intensity, higher = more binding, comparable within an allelic series); with VENTX [4] it was 11.7 upbm affinity estimate (log intensity, higher = more binding, comparable within an allelic series); with HOXA2, 12.8 upbm affinity estimate (log intensity, higher = more binding, comparable within an allelic series). Also, the binding signal with PAX4 [5] is 12.3 upbm affinity estimate (log intensity, higher = more binding, comparable within an allelic series); in the experiment with PAX4 [6], 10.6 upbm affinity estimate (log intensity, higher = more binding, comparable within an allelic series); with MSX2 [7], 13.5 upbm affinity estimate (log intensity, higher = more binding, comparable within an allelic series); with PAX4 [8] it was 11.1 upbm affinity estimate (log intensity, higher = more binding, comparable within an allelic series); with MSX2 [9], 13.2 upbm affinity estimate (log intensity, higher = more binding, comparable within an allelic series); in the experiment with VAX1 [10], 12.6 upbm affinity estimate (log intensity, higher = more binding, comparable within an allelic series). Also, the binding signal with HOXA4 [11] is 11.6 upbm affinity estimate (log intensity, higher = more binding, comparable within an allelic series); with PRRX1 [12], 13.3 upbm affinity estimate (log intensity, higher = more binding, comparable within an allelic series); with VAX1 [13] it was 12.8 upbm affinity estimate (log intensity, higher = more binding, comparable within an allelic series).
For CCCAATTA, the binding signal in the experiment with VENTX [1] is 11.7 upbm affinity estimate (log intensity, higher = more binding, comparable within an allelic series); with ALX4, 13.9 upbm affinity estimate (log intensity, higher = more binding, comparable within an allelic series); with PAX4 [2], 11.6 upbm affinity estimate (log intensity, higher = more binding, comparable within an allelic series); with PRRX1 [3] it was 11.3 upbm affinity estimate (log intensity, higher = more binding, comparable within an allelic series); with VENTX [4], 11.5 upbm affinity estimate (log intensity, higher = more binding, comparable within an allelic series); in the experiment with HOXA2, 12.5 upbm affinity estimate (log intensity, higher = more binding, comparable within an allelic series). For the same sequence, the binding signal in the experiment with PAX4 [5] was 11.9 upbm affinity estimate (log intensity, higher = more binding, comparable within an allelic series); in the experiment with PAX4 [6] it was 10.4 upbm affinity estimate (log intensity, higher = more binding, comparable within an allelic series); in the experiment with MSX2 [7] it was 14 upbm affinity estimate (log intensity, higher = more binding, comparable within an allelic series); in the experiment with PAX4 [8], 10.8 upbm affinity estimate (log intensity, higher = more binding, comparable within an allelic series); with MSX2 [9], 13.7 upbm affinity estimate (log intensity, higher = more binding, comparable within an allelic series); with VAX1 [10] it was 12.3 upbm affinity estimate (log intensity, higher = more binding, comparable within an allelic series). Also, the binding signal was 13.4 upbm affinity estimate (log intensity, higher = more binding, comparable within an allelic series) with PRRX1 [12] and 12.6 upbm affinity estimate (log intensity, higher = more binding, comparable within an allelic series) with VAX1 [13].
AATTAGCC: the binding signal in the experiment with ALX4 was 13.8 upbm affinity estimate (log intensity, higher = more binding, comparable within an allelic series); in the experiment with PAX4 [2], 11.5 upbm affinity estimate (log intensity, higher = more binding, comparable within an allelic series); in the experiment with PRRX1 [3], 10.7 upbm affinity estimate (log intensity, higher = more binding, comparable within an allelic series); with PAX4 [5], 11.7 upbm affinity estimate (log intensity, higher = more binding, comparable within an allelic series); in the experiment with PAX4 [6], 10.1 upbm affinity estimate (log intensity, higher = more binding, comparable within an allelic series); in the experiment with MSX2 [7] it was 13.3 upbm affinity estimate (log intensity, higher = more binding, comparable within an allelic series). The binding signal was 10.5 upbm affinity estimate (log intensity, higher = more binding, comparable within an allelic series) with PAX4 [8]; 12.9 upbm affinity estimate (log intensity, higher = more binding, comparable within an allelic series) with MSX2 [9]; 12.1 upbm affinity estimate (log intensity, higher = more binding, comparable within an allelic series) in the experiment with VAX1 [10]; 13.2 upbm affinity estimate (log intensity, higher = more binding, comparable within an allelic series) in the experiment with PRRX1 [12]; 12.1 upbm affinity estimate (log intensity, higher = more binding, comparable within an allelic series) with VAX1 [13].
With AATTAACG, the binding signal with VENTX [1] is 11.7 upbm affinity estimate (log intensity, higher = more binding, comparable within an allelic series); in the experiment with ALX4, 13.9 upbm affinity estimate (log intensity, higher = more binding, comparable within an allelic series); with PAX4 [2], 11.6 upbm affinity estimate (log intensity, higher = more binding, comparable within an allelic series); with PRRX1 [3] it was 11.1 upbm affinity estimate (log intensity, higher = more binding, comparable within an allelic series); with VENTX [4] it was 11.5 upbm affinity estimate (log intensity, higher = more binding, comparable within an allelic series); in the experiment with HOXA4 [14], 12.1 upbm affinity estimate (log intensity, higher = more binding, comparable within an allelic series). The binding signal is 12 upbm affinity estimate (log intensity, higher = more binding, comparable within an allelic series) with PAX4 [5]; 10.6 upbm affinity estimate (log intensity, higher = more binding, comparable within an allelic series) with PAX4 [6]; 11 upbm affinity estimate (log intensity, higher = more binding, comparable within an allelic series) in the experiment with PAX4 [8]; 11.6 upbm affinity estimate (log intensity, higher = more binding, comparable within an allelic series) in the experiment with HOXA4 [11]; 13.3 upbm affinity estimate (log intensity, higher = more binding, comparable within an allelic series) with PRRX1 [12].
As to TAATTGAA, the binding signal with ALX4 was 13.9 upbm affinity estimate (log intensity, higher = more binding, comparable within an allelic series); in the experiment with PRRX1 [3] it was 11.2 upbm affinity estimate (log intensity, higher = more binding, comparable within an allelic series); with HOXA2, 12.5 upbm affinity estimate (log intensity, higher = more binding, comparable within an allelic series); with HOXB4, 13.6 upbm affinity estimate (log intensity, higher = more binding, comparable within an allelic series); in the experiment with MSX2 [7], 13.6 upbm affinity estimate (log intensity, higher = more binding, comparable within an allelic series); with MSX2 [9] it was 13.2 upbm affinity estimate (log intensity, higher = more binding, comparable within an allelic series). In addition, the binding signal with PRRX1 [12] was 13.3 upbm affinity estimate (log intensity, higher = more binding, comparable within an allelic series).
As to GACAATTA, the binding signal with PRRX1 [3] is 11 upbm affinity estimate (log intensity, higher = more binding, comparable within an allelic series); with MSX2 [7] it was 13.8 upbm affinity estimate (log intensity, higher = more binding, comparable within an allelic series); with MSX2 [9], 13.4 upbm affinity estimate (log intensity, higher = more binding, comparable within an allelic series); in the experiment with PRRX1 [12] it was 13.2 upbm affinity estimate (log intensity, higher = more binding, comparable within an allelic series).
On to GAGGGGGC, for which the binding signal in the experiment with HOXA2 was 7.01 upbm affinity estimate (log intensity, higher = more binding, comparable within an allelic series).
Turning to AATTAAGG, the binding signal with ALX4 was 13.6 upbm affinity estimate (log intensity, higher = more binding, comparable within an allelic series).
With TAATTGGA, the binding signal in the experiment with VENTX [1] is 11.7 upbm affinity estimate (log intensity, higher = more binding, comparable within an allelic series); in the experiment with ALX4, 14 upbm affinity estimate (log intensity, higher = more binding, comparable within an allelic series); with PRRX1 [3] it was 11.4 upbm affinity estimate (log intensity, higher = more binding, comparable within an allelic series); with HOXA2 it was 12.5 upbm affinity estimate (log intensity, higher = more binding, comparable within an allelic series); in the experiment with PAX4 [5], 12 upbm affinity estimate (log intensity, higher = more binding, comparable within an allelic series); in the experiment with MSX2 [7], 14 upbm affinity estimate (log intensity, higher = more binding, comparable within an allelic series). Further, the binding signal was 13.6 upbm affinity estimate (log intensity, higher = more binding, comparable within an allelic series) with MSX2 [9] and 13.4 upbm affinity estimate (log intensity, higher = more binding, comparable within an allelic series) in the experiment with PRRX1 [12].
With AATTAAGT, the binding signal was 13.9 upbm affinity estimate (log intensity, higher = more binding, comparable within an allelic series) with ALX4; 11.6 upbm affinity estimate (log intensity, higher = more binding, comparable within an allelic series) with PAX4 [2]; 11.2 upbm affinity estimate (log intensity, higher = more binding, comparable within an allelic series) with PRRX1 [3]; 12.1 upbm affinity estimate (log intensity, higher = more binding, comparable within an allelic series) with HOXA2; 11.9 upbm affinity estimate (log intensity, higher = more binding, comparable within an allelic series) with PAX4 [5]; 10.5 upbm affinity estimate (log intensity, higher = more binding, comparable within an allelic series) with PAX4 [6]. Moreover, the binding signal with MSX2 [7] is 13.3 upbm affinity estimate (log intensity, higher = more binding, comparable within an allelic series); with PAX4 [8], 10.9 upbm affinity estimate (log intensity, higher = more binding, comparable within an allelic series); with MSX2 [9], 12.9 upbm affinity estimate (log intensity, higher = more binding, comparable within an allelic series); in the experiment with HOXA4 [11], 11.4 upbm affinity estimate (log intensity, higher = more binding, comparable within an allelic series); in the experiment with PRRX1 [12], 13.3 upbm affinity estimate (log intensity, higher = more binding, comparable within an allelic series).
